Screens (PubChem)
Sampled rows, rich in hits. Any-hit rate of the full collection: about 1.2%.
Rv3671c inh = Rv3671c serine protease inhibitors, primary screen, biochemical, fluorescence polarization, M. tuberculosis H37Rv | inhibition, % at 5.96 µM | AID 2606, 2010 | 320,000 tested, 0.048% active; in the data active = inhibition above about 38%;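 also: extracellular domain of Rv3671c used as enzyme; 0% = enzyme with DMSO and 100% = no enzyme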
FadD28 binding = inhibitors of FadD28 bisubstrate probe binding, primary screen, biochemical, fluorescence polarization, single point. Mycobacterium tuberculosis FadD28 fatty-acid-AMP ligase. inhibition, % at 12.5 µM. 360,000 tested, 0.22% active; in the data active = inhibition above about 8.5%, passing the limit was not always enough; inconclusive = no clear call, values can overlap the other calls
PrPC TRFRET = inhibitors of human cell surface prion protein PrPC, primary screen, cell-based, TR-FRET; Major prion protein (Homo sapiens), P04156; TR-FRET read-out; inhibition, % at 13.8 µM; 370,000 tested, 0.43% active; AID 720596, 2013; in the data active = inhibition above about 24%; also: 0% = median of the test wells and 100% = reference compound wells
PrP UTR inh = inhibition of PrP 5' UTR reporter expression | cell-based PrP 5' UTR mRNA reporter, plate reader | inhibition, % (test concentration not listed) | 340,000 tested, 0.35% active | AID 488862, 2010; in the data active = inhibition above about 52%; also: 0 = median of the neutral control wells
PriA SSB inh = inhibitors of Klebsiella pneumoniae PriA binding to SSB C-terminal tail, primary screen, biochemical, AlphaScreen. PriA–SSB C-terminal tail interaction (Klebsiella pneumoniae). AlphaScreen SSBct-PriA binding, biotinylated peptide. inhibition, % at 33 µM. 430,000 tested, 0.6% active. AID 1272365, 2023; in the data active = inhibition mostly above about 37%, no sharp cut-off; inactive = mostly below about 20%;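 also: plate controls were negative control peptide for no effect and reference peptide for full effect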
Mtb UGM inh = M. tuberculosis UGM enzyme inhibitors, primary screen, biochemical, fluorescence polarization, single point | UDP-galactopyranose mutase (Mycobacterium tuberculosis (strain ATCC 25618 / H37Rv)), … | purified UGM, fluorescence polarization probe displacement | inhibition, % at 10 µM | 320,000 tested, 0.06% active; in the data active = inhibition above about 10%, passing the limit was not always enough; inconclusive = no clear call, values can overlap the other calls
Target sequence (P9WIQ1 whole entry, looked up): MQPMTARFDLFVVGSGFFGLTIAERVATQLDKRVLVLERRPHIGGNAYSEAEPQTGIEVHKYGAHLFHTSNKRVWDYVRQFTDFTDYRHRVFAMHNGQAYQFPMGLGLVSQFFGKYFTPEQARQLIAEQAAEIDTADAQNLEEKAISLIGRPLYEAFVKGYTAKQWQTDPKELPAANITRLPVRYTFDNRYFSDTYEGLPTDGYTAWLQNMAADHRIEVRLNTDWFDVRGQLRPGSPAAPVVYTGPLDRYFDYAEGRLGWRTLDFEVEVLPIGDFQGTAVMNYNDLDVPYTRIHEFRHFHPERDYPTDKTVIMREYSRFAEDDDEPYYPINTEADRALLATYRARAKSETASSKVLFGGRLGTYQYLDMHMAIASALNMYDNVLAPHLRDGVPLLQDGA
PrP 5UTR single = prion 5' UTR mRNA inhibition, cherry-pick retest. shares compounds with PrP UTR inh. cell-based prion protein 5' UTR reporter, plate reader. inhibition, % at 2.5 µM. 1,100 tested, 48% active. AID 504592, 2011; in the data active = inhibition above about 54%; inconclusive = no clear call, values can overlap the other calls
* = called active by the depositor; i = inactive; ? = inconclusive; nt = not tested or not shown.

SMILES | Rv3671c inh | FadD28 binding | PrPC TRFRET | PrP UTR inh | PriA SSB inh | Mtb UGM inh | PrP 5UTR single
COc1ccc(-c2nc(NC(=O)c3ccc(S(=O)(=O)N(C)c4ccccc4)cc3)sc2C)cc1 | nt | nt | nt | nt | -8.0 | nt | nt
CCOc1ccc(OCc2cccc(C(=O)O)c2)cc1 | -3.7 | -1.1 | 3.7 | 92.7* | -0.3 | 0.3 | 94.6*
CCOc1ccc2c(c1)C(C)=CC(C)(C)N2S(=O)(=O)c1ccc(C)cc1 | nt | -1.3 | 9.5 | 66.0* | -7.5 | nt | 86.7*
COc1cc(/C=C2\C(=O)N(c3ccc(NC(C)=O)cc3)N=C2c2ccccc2)ccc1O | -70.8 | 1.1 | 12.7 | -16.6 | -3.3 | 5.3 | nt
O=C(Nc1ccn(Cc2ccccc2)n1)c1ccc(F)cc1 | 4.4 | -0.5 | 11.9 | -57.0 | 2.8 | 0.0 | nt
COCCCN=C1NN=C(c2cc(C)n(Cc3ccco3)c2C)CS1 | -0.1 | -2.8 | 1.6 | 68.0* | -2.2 | -1.5 | 81.9*
COc1ccc(C)cc1S(=O)(=O)NCC(c1ccsc1)N1CCN(C)CC1 (centres undefined) | nt | nt | nt | nt | -6.0 | nt | nt
CCCCCC(=O)N1CC2(CC(c3cccc(NC(=O)[C@@H]4CCC(=O)N4)c3)=NO2)C[C@@H]1C(N)=O (some centres undefined) | 12.0 | -0.5 | -0.8 | -21.6 | 1.3 | -2.2 | nt
COc1ccc(C(CNC(=O)C(CCSC)NC(=O)c2ccccc2Cl)N2CCCCC2)cc1 (centres undefined) | 5.6 | -2.0 | 1.0 | 71.6* | 9.2 | -1.9 | -20.9
O=C(Nc1ccc([N+](=O)[O-])cc1)c1ccc(CSc2ccccc2)o1 | nt | nt | nt | nt | -3.0 | nt | nt
O=C(CSc1nc2scc(-c3ccc(Cl)cc3)c2c(=O)n1-c1ccccc1)c1ccc2c(c1)OCCO2 | nt | nt | nt | nt | -7.0 | nt | nt
CC1CN(C(=O)CCC(=O)NCc2ccc(Cl)cc2)c2ccccc2S1 (centres undefined) | -1.4 | -1.5 | 13.6 | 62.9* | -8.9 | 1.6 | -13.2
COc1ccccc1-c1nnc2n1N=C(c1ccc(O)c(O)c1)CS2 | 21.3 | -0.6 | nt | 60.7* | 14.5 | -1.1 | 89.9*
Cc1cc(Cl)ccc1NC(=S)N1CCN(Cc2ccccc2)CC1 | 2.4 | -4.0 | 0.8 | 51.1* | 0.8 | -2.2 | 9.0
Nc1cc(=O)[nH]c(SCCSc2cc(Cl)ccc2Cl)n1 | 1.5 | nt | 10.8 | 57.7* | -7.4 | -1.5 | 39.2
COc1cc(NC(=O)NCc2nc(C)cc(N(C)C)n2)cc(OC)c1 | nt | nt | nt | nt | -20.0 | nt | nt
CCN(CC)CCCN1C(=O)C(=O)C(=C(O)c2ccc(OC)cc2)C1c1ccco1 (centres undefined) | nt | nt | nt | nt | 0.5 | nt | nt
COc1cc2c(c(OC)c1O)-c1ccc(OC)c(=O)cc1C(NC(=O)C(F)(F)F)CC2 (centres undefined) | nt | -2.7 | -10.6 | 54.4* | -14.2 | nt | 90.0*
Cc1csc(C(=O)NCc2ccc([C@@H](O)c3ccco3)s2)c1 | nt | nt | nt | nt | 0.0 | nt | nt
O=S(=O)(NCCOc1cccc(C(F)(F)F)c1)c1cccs1 | nt | nt | nt | nt | -24.0 | nt | nt
Cc1nsc(C(=O)N2CCN(c3ccc(C(F)(F)F)cn3)CC2)n1 | nt | nt | nt | nt | -9.0 | nt | nt
COc1cccc(C(=O)N2CCN(c3ccc(Nc4ccccn4)nn3)CC2)c1OC | nt | nt | nt | nt | 37.0 | nt | nt
Cc1ccc(-c2n[nH]c(=S)n2/N=C/c2ccc(C)s2)cc1 | -5.1 | -0.8 | -1.8 | 66.1* | nt | -1.4 | 8.2
O=C(NCC1(c2ccsc2)CCCC1)C(=O)Nc1ccccc1F | nt | nt | nt | nt | -25.0 | nt | nt
CC(C)c1nc(SCC(=O)O)c2c(=O)n(C)c(=O)n(C)c2n1 | nt | nt | nt | nt | -4.0 | nt | nt
SMILES | Rv3671c inh | FadD28 binding | PrPC TRFRET | PrP UTR inh | PriA SSB inh | Mtb UGM inh | PrP 5UTR single
COCCn1c(C)cc(C2=NNC(=NC3CC3)SC2)c1C | 0.5 | -4.2 | -6.2 | 92.3* | 13.0 | 2.2 | 94.0*
O=c1c2ccccc2cnn1-c1nc2ccccc2[nH]1 | nt | -0.5 | -0.2 | 91.7* | -1.3 | nt | 90.9*
NCCNCCNCCN | 6.2 | -4.0 | -1.9 | 89.3* | -8.4 | 1.6 | -57.8
O=C(Nc1ccccc1Cc1nc(-c2cccs2)no1)c1ccccn1 | nt | nt | nt | nt | -10.0 | nt | nt
COc1ccc(NC(=O)C(=O)NC[C@@H](c2ccc(F)cc2)N2CCOCC2)c(OC)c1 | nt | nt | nt | nt | -8.0 | nt | nt
O=C(Nc1nnc(-c2ccno2)o1)C1COc2ccccc2O1 (centres undefined) | nt | nt | nt | nt | 21.0 | nt | nt
Cc1cc(NC(=O)Cn2c(=O)oc3ccccc32)no1 | -7.9 | -3.2 | 3.0 | -12.4 | 4.4 | 3.1 | nt
Cn1cc(C(O)CNC(=O)C(=O)NCc2cccs2)c2ccccc21 (centres undefined) | nt | nt | nt | nt | 12.0 | nt | nt
O=C(COc1ccccc1Cl)Nc1ccc(CN2CCCCC2)cc1 | 2.0 | -0.9 | -2.4 | 65.9* | -1.3 | 0.4 | -24.1
CC1CCC(CN)CC1 (centres undefined) | nt | nt | nt | nt | 1.0 | nt | nt
CCN(C[C@H]1N[C@@](Cc2ccccc2)(C(=O)OC)[C@H]2C(=O)N(C)C(=O)[C@@H]12)S(=O)(=O)c1ccc(C(C)(C)C)cc1 | 3.1 | -1.0 | -6.0 | 59.5* | 0.9 | nt | -5.8
COc1ccc(OC)c(-c2nnc3n2N=C(c2ccc(OC)c(OCC4CC4)c2)CS3)c1 | 17.1 | -7.3 | nt | 67.3* | -8.9 | -3.9 | 93.1*
CN(C)c1ccc(/C=C/c2ccc3ccccc3n2)cc1 | -2.0 | -6.1 | nt | 84.2* | -5.5 | 0.2 | ?
C=CCn1c(C)cc(C2=NNC(=NC(C)(C)C)SC2)c1C | 13.6 | -3.0 | 3.0 | 65.4* | 31.6 | -2.8 | 66.4*
Clc1ccc(-n2ncc3c(N4CCCCCC4)ncnc32)cc1 | 2.6 | -0.8 | -10.1 | 79.4* | -8.3 | 2.3 | 69.8*
NC(=S)NN=Cc1nccc2ccccc12 | nt | -1.1 | 23.5 | 78.6* | 78.0* | nt | 71.0*
COc1ncccc1C(=O)N1CCN(c2nc(-c3ccsc3)cs2)CC1 | nt | nt | nt | nt | -12.0 | nt | nt
Cc1cnc(NC(=O)COc2ccccc2Cl)s1 | 6.3 | -2.9 | -3.4 | 63.5* | -3.8 | 0.4 | ?
O=C(N/N=C/c1ccccc1)c1[nH]c2ccc(Br)cc2c1-c1ccccc1 | -15.1 | -3.9 | 15.1 | 58.8* | i | -2.3 | 87.8*
CC(C)CCCCCCCCCCCCC(=O)NCC(=O)NC1C(O)C(O)C(Nc2ncnc3nc[nH]c23)OC1C(O)CO (centres undefined) | nt | -2.7 | nt | 89.5* | -8.6 | nt | 86.3*
CN(CC#CCN)Cc1ccccc1 | nt | nt | nt | nt | -4.0 | nt | nt
